The results in this text go back to PubChem BioAssay (EPA / NIEHS).

Each structure is given as a SMILES string. Activity calls are given as the source filed them. Rule for the calls: active = hit-call score of the fitted dose curve at least 0.9, where 1 is the maximum; inactive = score below 0.9.

A short description of the first test: CCTE_Padilla_ZF_Score.Tail: CCTE's 144 Hour Post-fertilization zebrafish Assay Score for Tail Malformation, Padilla Lab (AID 2284414). Summed up: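 Tail malformations were scored at 6 dpf by two blinded assessors under a stereo microscope. Chorionated embryos had been exposed from 6-8 hpf in sealed wells of 10% Hanks' at 26 C, then rinsed free of chemical at 5 dpf.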
Consider `FC(F)=C(F)OC(F)(F)C(F)(F)C(F)(F)F`, for which the outcome was inactive.

In the case of `CCOC(F)(F)C(F)(F)C(F)(F)C(F)(F)F`, the compound was called inactive.

On to `CC=CC(F)(F)C(F)(F)C(F)(F)F`, for which the result was inactive.

A short description of a further test: CCTE_Padilla_ZF_Score.Blood_pooling: CCTE's 144 Hour Post-fertilization zebrafish Assay Score for Blood Pooling, Padilla Lab (AID 2284415). Summed up: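 Blood pooling was scored at 6 dpf under a stereo microscope by two blinded assessors, fitted upward against DMSO. Single embryos were dosed at 6–8 hpf in 10% Hanks', kept sealed at 26C (14:10 h cycle) and rinsed at 5 dpf.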
For `FC(F)=C(F)OC(F)(F)C(F)(F)C(F)(F)F`, the result was inactive.

As for `CCOC(F)(F)C(F)(F)C(F)(F)C(F)(F)F`, the compound was called inactive.

On to `CC=CC(F)(F)C(F)(F)C(F)(F)F`, for which the result was inactive.

The nature of the next test: CCTE_Padilla_ZF_Score.Any: CCTE's 144 Hour Post-fertilization zebrafish Assay Score for Any Mortality or Malformation, Padilla Lab (AID 2284416). As for the experimental part: CCTE_Padilla_ZF_Phenotype_Score is a whole embryo, multiplexed assay using zebrafish ova exposed for 144 hours post fertilization on a 96-well plate.CCTE_Padilla_ZF_Score.Any is one of one assay component(s) measured or calculated from the CCTE_Padilla_ZF_Phenotype_Score assay. It is designed to make measurements of zebrafish development as detected with brightfield microscopy of developing zebrafish embryos.Data from the assay component CCTE_Padilla_ZF_Score.Any was analyzed into 1 assay endpoints. This assay endpoint, CCTE_Padilla_ZF_Score.Any, was analyzed in the positive analysis fitting direction relative to DMSO as the negative control and baseline of activity. Using a type of viability reporter, gain-of-signal activity can be used to understand changes in developmentals as they relate to the whole embryo. To generalize the intended target to other relatable targets, this assay endpoint is annotated to the zebrafish development intended target family, where the subfamily is embryonic morphogenesis and mortality.
Zebrafish husbandry: Wild type adult zebrafish (Danio rerio; undefined outbred stock obtained from Aquatic Research Organisms, Hampton, NH, 03842) were housed in an AAALAC-approved animal facility at 28C with a 14:10 h light: dark cycle (lights on at 08:30 h). Adult fish (2-3 females per male; density = 15-20 adults per tank) were kept in one of several 9-liter (L) flow-through colony tanks (Aquaneering Inc., San Diego, CA). All adults in a colony tank were placed in a 2 L (static) breeding tank (Aquatic Habitats, Apopka, FL) one hour prior to light onset. Typically, adults from two to three colony tanks were mated on the same day. Two hours after light onset the adults were returned to the colony tank. […]
Regarding `FC(F)=C(F)OC(F)(F)C(F)(F)C(F)(F)F`, the compound was classed as inactive.

On to `CCOC(F)(F)C(F)(F)C(F)(F)C(F)(F)F`, for which the compound was classed as inactive.

As for `CC=CC(F)(F)C(F)(F)C(F)(F)F`, the call was inactive.
